GPR32 ag: GPR32 (DRV1) agonism, beta-arrestin recruitment. O75388. CHO-K1 GPR32 beta-arrestin PathHunter luminescence, 90 min; zero percent set by DMSO-only wells. activation, % at 76.9 µM. hit rate 2.5% among 48,000. AID 1346428;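 active = activation of at least 60% and not above a set upper limit, about 1 call in 100 departs from these limits; inconclusive = activation of 40% to 60%, or above that upper limit; inactive = activation under 40%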; also: 0% is about no effect
Target sequence (O75388 whole entry, looked up): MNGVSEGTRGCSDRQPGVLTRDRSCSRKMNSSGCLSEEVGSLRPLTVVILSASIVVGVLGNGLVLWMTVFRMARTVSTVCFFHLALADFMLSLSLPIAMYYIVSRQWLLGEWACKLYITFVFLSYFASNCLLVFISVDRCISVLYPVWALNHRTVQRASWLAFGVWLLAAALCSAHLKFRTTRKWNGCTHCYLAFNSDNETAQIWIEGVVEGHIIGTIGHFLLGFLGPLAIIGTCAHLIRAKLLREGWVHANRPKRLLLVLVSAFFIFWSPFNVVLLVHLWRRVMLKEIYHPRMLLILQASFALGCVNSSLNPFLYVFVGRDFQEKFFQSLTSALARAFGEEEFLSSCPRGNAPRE
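CHO-K1 cells stably expressing ProLink-tagged GPR32 and Enzyme Activator-tagged beta-arrestin were seeded at 2,500 cells/well overnight, exposed to compounds for 90 min at 37 °C, then read by beta-Gal complementation chemiluminescence after 1 h detection reagent.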
GALC G270D up: raises human GALC G270D mutant activity in cells. P54803. 145M-Twi-hGALC-G270D cells (Twitcher mouse brain line with human GALC G270D), HMU-beta-Gal fluorescence, 48 h. Potency, µM (series often up to 57.5 µM), usual class: activators. hit rate 0.1% among 45,000. AID 1159614; also: potency is read from the fitted curve at half-maximal effect; 0% is about no effect; nearly all actives have a fitted effect of over 65% in size
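Mutant human GALC (G270D), stably expressed in a Twitcher mouse brain cell line lacking endogenous GALC, is measured in live-treated cells via 6-hexadecanoylamino-4-methylumbelliferyl-β-galactoside hydrolysis (0.1 mM final, pH 5.2) with fluorescent detection.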
HTT-AS promoter: activators of huntingtin-antisense promoter activity; HEK293 HTT-AS promoter firefly luciferase reporter, 24 h; response scale: percent change from vehicle, -100% = no light; hit rate 0.24% among 48,000; Potency, µM (titrated, usually from 57.5 µM), for the others: at the highest dose activity change, positive = activation, actives largely listed as activators; also: potency is read from the fitted curve at half-maximal effect; nearly all actives have a fitted effect of over 55% in size
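Luminescence was read after Dual-Glo reagent and a 10 min room-temperature incubation. Values were normalized to vehicle (0% activity) and zero RLU (-100% activity). Reporter HEK293 cells had been exposed to compounds (up to 57.5 uM final) for 24 h.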
HTT prom inh: inhibitors of huntingtin promoter activity; HEK293 HTT promoter firefly luciferase reporter, 24 h; Potency, µM (highest dose often 57.5 µM), for the others: top-dose activity change, negative = inhibition, most hits filed as inhibitors; hit rate 0.93% among 48,000; also: potency is read from the fitted curve at half-maximal effect; nearly all actives have a fitted effect of over 50% in size
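Firefly luciferase signal from promoter-reporter HEK293 cells was scaled between vehicle (0%) and zero RLU (-100%). Compounds were tested at final concentrations of up to 57.5 uM over 24 h at 37 degrees C. PTC124 at 50 uM final served as control inhibitor.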
FH mod: Identification of activators of human fumarate hydratase by quantitative high-throughput screening; FH coupled MDH/diaphorase resazurin fluorescence, 15 min; Potency, µM (doses to about 79.9 µM), for the others: at the top dose activity change, negative = inhibition, actives largely listed as inhibitors; Fumarate hydratase, mitochondrial (Homo sapiens), P07954; hit rate 0.22% among 54,000; also: potency is read from the fitted curve at half-maximal effect; % is scaled to controls: 0 for no effect and ±100 for the full control effect; the screen sought activators but most active calls are inhibition curves; nearly all actives have a fitted effect of over 45% in size
B2AR arrestin ag: ADRB2 beta-arrestin recruitment. P07550. HTLA Tango cells, beta-arrestin recruitment, luciferase luminescence, 18 h. Potency, µM (highest dose often 46.1 µM), most hits filed as activators. 44,000 tested, under 10 active. AID 1347077;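 also: potency is read from the fitted curve at half-maximal effect; 0% = DMSO and full agonism = EC100 isoproterenol or metaproterenol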
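Luminescence read-out: arrestin recruitment to recombinant beta2-AR releases tTA, inducing luciferase. Cells exposed 18 hr at 37 degrees C to up to 46 microM compound; %Activity from corrected signal, concentration-response curves classified by r2, magnitude and efficacy.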
Active calls of the source: *; i = inactive; ? = inconclusive; . = no result given; [ ] = dose if it differs, or a comment. Sampled rows, rich in hits. Any-hit rate of the full collection: about 3.7%. Unless noted, calls follow the shape of the dose curve; as a rule, active = well fitted curve in the direction sought with a large enough effect; inconclusive = small, poorly fitted or top-dose-only effect, or another doubt; inactive = no such curve, though single readings can be large; an effect the other way counts as inactive or inconclusive.

SMILES	GPR32 ag	GALC G270D up	HTT-AS promoter	HTT prom inh	FH mod	B2AR arrestin ag
Cc1nn(Cc2ccc(Cl)cc2)c(C)c1NC(=O)c1noc2c1CCc1ccccc1-2	107*	.	.	.	.	i
Clc1ccc(CN[C@H]2CCN(c3ncc(Br)cn3)C2)c(Cl)c1	.	.	.	.	-8%	.
C[C@@H]1[C@H]2[C@H](O[C@@H]3O[C@H](CO)[C@@H](O)[C@H](O)[C@H]3O)OC=C(C(=O)O)[C@H]2C[C@@H]1OC(=O)/C=C/c1ccc(O)cc1	.	.	.	.	-6%[53.3 µM]	.
CNCCC(c1cccs1)c1ccc(O)c2ccccc12 (stereo unspecified)	.	.	.	.	0%	.
COC(=O)c1cc2sc(Cl)cc2n1Cc1c(C)cc(C)cc1C	-6	i	11%	-7%	-14%	i
CCn1c(=O)cc(OCC(=O)NCc2ccccc2OC)c2ccccc21	118*	i	-12%	-14%	-14%	i
C=CCC/C=C/C#CCCCCCCCC[C@H]1C(=O)O[C@H](C)[C@@H]1O	.	.	.	.	-17%[53.3 µM]	.
CCc1ccc(NC(=O)COC(=O)CCCC2=NS(=O)(=O)c3ccccc3N2)cc1	64*	i	-10%	0%	-1%	i
CCN1CCN(c2ccc(NS(=O)(=O)c3c(C)nc4sccn4c3=O)cc2Cl)CC1	4	i	-45%	16µM*	-4%	i
CCOc1ccc(NC(=O)C(=O)NCc2ccco2)cc1	5	i	16%	-18%[11.5 µM]	6%	i
O=c1oc2c(CN3CCOCC3)c(O)ccc2cc1-c1ccccc1	-36	25µM*	4%	4%	-10%	i
Oc1c(Cl)cc(Cl)cc1Sc1cc(Cl)cc(Cl)c1O	80*	i	-91%	?	-24%[53.3 µM]	.
O=C(NCCCc1nc2ccccc2n1Cc1ccc(Cl)cc1Cl)c1ccco1	97*	.	.	.	.	i
CC(C)(C)CC(C)(C)c1ccc(OCC(=O)Nc2ccc(S(=O)(=O)Nc3ncccn3)cc2)cc1	-3	i	11%	-16%	-4%	i
Cc1nn(Cc2ccccc2Cl)c(C)c1NC(=O)c1cc(C(C)C)on1	86*	.	.	.	.	i
OCCN1CCN(c2ncnc3c2cnn3-c2cccc(Cl)c2)CC1	?	i	?	20%	-17%	i
O=C(O)c1cccc(-c2ccc(-c3cn(C(=O)N4CCCCC4Cc4ccccc4)nn3)cc2)c1 (stereo unspecified)	.	.	.	.	-21%	.
C[C@@H]1O[C@@H](O[C@H]2CC[C@@]3(C)[C@H](CC[C@@H]4[C@H]3C[C@@H](O)[C@]3(C)[C@@H](C5=CC(=O)OC5)CC[C@]43O)C2)C[C@H](O)[C@@H]1O[C@H]1C[C@H](O)[C@H](O[C@H]2C[C@H](O)[C@@H](O)[C@@H](C)O2)[C@H](C)O1 (stereo in doubt)	.	.	-51%[116 µM]	?	12%	.
COCCCn1c(=N)c(C(=O)NC2CCCC2)cc2c(=O)n3cc(C)ccc3nc21	0	i	-5%	0%	1%	i
O=S(=O)(c1ccccc1)n1nc(-c2ccc(Cl)cc2)nc1NCc1ccc(F)cc1	72*	i	-22%	-34%	?	i
O=C(COc1ccccc1[N+](=O)[O-])Nc1cccc(-c2nc3ccccc3s2)c1	84*	i	?	52%	3%	?
CN(C)c1ccc(CNC(=O)Cn2c(=O)oc3cc(S(=O)(=O)N4CCCCCC4)ccc32)cc1	113*	i	-33%	?	-6%	i
O=C(CCNS(=O)(=O)c1ccc2c(c1)CCN2C(=O)C1CC1)N1CCN(c2cccc(Cl)c2)CC1	61*	i	-47%	?	-11%	i
CC(C)c1ccc(NC(=O)Cn2c(=O)oc3cc(S(=O)(=O)N4CCCC4)ccc32)cc1	97*	i	-48%	14µM*	-22%	i
COc1cccc(NS(=O)(=O)c2ccc3[nH]c4c(c3c2)CCCCCC4)c1	3	i	-20%	?	?	i
SMILES	GPR32 ag	GALC G270D up	HTT-AS promoter	HTT prom inh	FH mod	B2AR arrestin ag
O=C(NC1CCCC1)c1cc(Nc2cccc(C(F)(F)F)c2)nc2ccccc12	96*	i	-16%	-13%	-8%	i
CCN(CC)S(=O)(=O)c1ccc(NC(=O)CCc2c(C)nc3cc(-c4ccc(Cl)cc4)nn3c2C)cc1	-6	i	-89%	?	?	i
C=C1C(=O)OC2/C=C(\CO)CC/C=C(\C=O)C(OC)C(OC(=O)C(C)CC)C12 (stereo unspecified)	.	.	.	.	-5%[53.3 µM]	.
NC(=O)c1cnc(N[C@@H]2CCCC[C@H]2N)nc1Nc1cccc(-n2nccn2)c1	.	.	.	.	-16%	.
CC(=O)Nc1c(C(=O)Nc2cccc(C)c2)nnn1-c1ccc(C)cc1	119*	i	18%	17%	-22%	i
CCC(C)n1c(=N)c(C(=O)NC2CCCCC2)cc2c(=O)n3cc(C)ccc3nc21 (stereo unspecified)	6	32µM*	-9%	-9%	-2%	i
COc1ccccc1NC(=O)Cn1nnc(C(=O)NCc2ccc3c(c2)OCO3)c1N	42	i	-30%	-18%	-3%	i
Cc1ccccc1CC1C(=O)Nc2ccc(Br)cc21 (stereo unspecified)	-27	i	-24%	?	-27%	i
COC1(CC(C)C)NC(=O)C(O)(Cc2ccccc2)NC1=O (stereo unspecified)	.	.	.	.	5%[53.3 µM]	.
Cc1cc(Nc2cccc(Cl)c2)nc2ccc(NC(=O)c3cccc(N(C)C)c3)cc12	6	i	-6%	2%	-28%	i
COC(=O)c1ccccc1NC(=O)[C@H]1O[C@@H]2OC(C)(C)O[C@@H]2[C@H]2OC(C)(C)O[C@H]21	-37	i	-12%	-9%	9%	i
CC(C)=CCCC1(C)Oc2cc3c(c4c2C2C(O4)C(C)(O)CCC21)CN(C(CCC(=O)O)C(=O)O)C3=O (stereo unspecified)	.	.	.	.	19%[53.3 µM]	.
CCCCOc1ccc(C(=O)N2CCN(CCc3ccccn3)CC2)cc1	17	8.9µM*	-16%	-14%	4%	i
Cc1ccccc1-c1noc(-c2nnn(-c3ccccc3C)c2N)n1	16	i	0.71µM*	78%	-3%	i
Cc1cc(C)cc(NS(=O)(=O)c2ccc3[nH]cc(C(=O)NCCc4ccccc4)c(=O)c3c2)c1	79*	i	-26%	-14%	-7%	i

From PubChem
